Key:
Assay in all cases: PBM binding z-score (relative to random genomic background probes); higher = stronger binding; sequences stand for … in GC…GCGATTGACAGCGTAGAATGAAGG
[1] = tested on: RARb homodimer (NR concentration 270 nM)
Method in brief: (§1)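 Each nuclear receptor dimer, without ligand, was incubated for 1 h on custom Agilent 4×180K protein-binding microarrays. Binding was detected with antibodies against each partner (one per run), and scanned fluorescence was regression-normalized. The binding z-scores are referenced to random human genomic background probes.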

[2] = tested on: RARg:RXRa (NR concentration 270 nM, RXRa partner concentration 90 nM)
Method in brief: as §1

[3] = tested on: RARg homodimer (NR concentration 270 nM)
Method in brief: as §1

[4] = tested on: RXRa DBDmut IVT, anti-RXR (DBD mutation: RXRa K156A/R161A, NR concentration 90 nM)
Method in brief: as §1

[5] = tested on: RXRa homodimer (NR concentration 180 nM)
Method in brief: as §1

[6] = tested on: THRa:RXRa (NR concentration 90 nM, RXRa partner concentration 90 nM)
Method in brief: as §1

[7] = tested on: THRa homodimer (NR concentration 90 nM)
Method in brief: as §1

[8] = tested on: VDR:RXRa (NR concentration 270 nM, RXRa partner concentration 90 nM)
Method in brief: as §1

[9] = tested on: VDR homodimer (NR concentration 270 nM)
Method in brief: as §1

Sequence	PBM binding z-score [1]	PBM binding z-score [2]	PBM binding z-score [3]	PBM binding z-score [4]	PBM binding z-score [5]	PBM binding z-score [6]	PBM binding z-score [7]	PBM binding z-score [8]	PBM binding z-score [9]
CCTACTGGGCCAAAAAGGTCATTGGTGCCGATAA	4.58	4.6	4.13	0.562	4.92	3.13	0.738	5.2	2.89
GCTCGGACGACAAGGTCAGAGCTTTGTCCGTAGA	2.73	2.72	3.07	0.365	2.23	2.54	0.94	1.4	0.617
CAAGACAGGTGAAAGGTAACTCAGTCTGGTACGC	0.906	1.58	0.784	-0.244	2.35	1.2	0.0377	0.87	-0.217
ACTCGCAGGCCAAGGGTCACTCAAGATTAGTCCG	3.81	4.36	3.98	1.03	3.97	2.95	0.204	2.89	0.901
CCTGCTAGGGCATGGTCAGCTAATCTACAGTATG	0.406	0.464	1.07	-0.538	-0.195	-0.371	-0.949	-0.579	-0.585
CATACAGGGTCAGCTAGACCAGAGTAGGGACGGC	2.81	4.53	4.93	1.59	4.3	2.83	0.733	2.52	0.573
GTACCAAGGTGAATACGTCGTTGATGAGTAGGCG	0.139	0.764	0.692	-0.417	0.56	1.19	0.199	-0.262	-0.342
CCTAGCAGGGCAATCTGGGTCACTCAAGGCTTGA	2.36	1.56	1.89	0.252	0.981	4.24	-0.0319	1.08	-0.354
ATCTCTACGTAAAGATAGTTCAGTGAATGCAAAT	0.65	0.0953	0.572	0.102	0.153	0.0897	-0.716	0.567	0.535
CAAACTAGGTCATCGGAAGGTCAAAGTCCGCATG	5.46	8.08	6.47	2.25	5.58	4.2	2.3	5.72	3.67
TCGAGTAGTTTAGTCGGGGCATTCAGCCAACATA	0.253	-0.495	-0.511	0.57	-0.338	0.245	0.214	0.157	0.234
GCTATTAGTTGAAAGGGCAACCGAATGATTCTCG	2.09	1.26	1.37	0.972	1.21	0.664	-0.209	0.531	0.624
CCTACTGGGCCATCAGGTCATTGTTATCAACGTT	2.4	1.8	1.75	0.592	0.877	3.26	3.28	1.52	1.99
CGTCCAAGGTCAGCAGGGCAGTGAAAGCGACGTG	4.12	5.28	5.9	2.63	3.74	3.61	1.9	2.87	1.02
CTCGAAAGGTCGTGCTCAGGAGAGTATACCAAAC	2.52	4.36	4.09	1.88	5.03	2.64	0.423	2.92	1.36
ATCTCTAGGTAACAAGTTCAGTGACAGAGAGGAC	1.97	1.58	1.52	0.868	0.971	1.49	1.14	1.97	2.97
CCTATTAGTTGACCATAAGGGGAACCGAAGCTCG	0.9	0.438	0.565	0.467	0.236	0.633	0.694	0.632	0.895
TCATATAGGTAAAGGTGAAGGTCGAACGATATGA	2.28	2.15	2.07	0.787	2.51	1.82	0.00279	1.63	0.402
CTCGAAAGGTCGGTTGAGGTGAGTACACGGATAA	2.53	2.89	2.79	0.908	2.34	5.21	1.47	2.84	1.71
GCAGACAGGTGAAACTCAGGTAACTCAGGGTGGC	0.42	1.03	0.566	-0.185	0.901	2.7	0.521	-0.101	-0.73
TAGTCTAGGTCATTCAGGGGCCAGTATAGAAAGC	3.57	5.83	4.7	2.05	2.96	3.63	1.42	3.15	1.88
ATCTCTAGGTAACCAAGTTCAGTGGATGCCGAAC	1.38	0.761	0.959	0.576	0.536	1.46	0.709	4.04	2.45
GCGACTGGGGCATCAGCAGGTTACCATAACTTAA	0.856	0.955	0.455	-0.108	0.462	1.09	-0.0496	0.0367	-0.398
CGTCCAAGGTCATAGGAGGTCAGTGTAGACAGAT	5.63	6.73	7.24	3.82	6.53	5.46	3.59	6.49	4.71
ATCGAAAGGTAGACGAGGTGAGTATACACCGTTT	0.107	0.927	0.758	-0.531	0.582	2.01	0.239	0.452	-0.467
GCGACTGGGGCATCAGCAGGTTACCATGACTTAA	0.92	0.761	0.815	-0.0631	0.124	0.654	0.00537	-0.443	-0.549

Sequence	PBM binding z-score [1]	PBM binding z-score [2]	PBM binding z-score [3]	PBM binding z-score [4]	PBM binding z-score [5]	PBM binding z-score [6]	PBM binding z-score [7]	PBM binding z-score [8]	PBM binding z-score [9]
GTACCAAGGTGAATAGGTAGTTGATGAGTAGGCG	0.555	0.67	0.626	-0.423	0.629	1.14	0.657	-0.15	0.0253
CGTTAAAGTTCAAGGTAACGTAACAGAAAGCAGC	3.54	4.91	5.74	4.35	3.98	2.78	1.23	3.02	3.34
CCGATTGGGGCATAAGGTTACCATAAGCCAGCCC	1.76	1.79	1.12	0.0114	1.14	2.16	1.14	0.31	-0.374
CCAGACAGGTGAGACGGTAACTCAGCCTCGATTA	0.4	-0.0368	0.0246	0.0275	-0.179	-0.0755	0.114	-0.29	0.029
ATATTTAGGTTACATCCGGGTCATTCAGGCTATG	3.1	3.51	2.31	1.39	3.32	4.1	3.84	4.13	3.54
GATACAGGTTCAAGGCCAGAGTACGCGTATTGAT	1.44	1.82	1.3	3.5	2.13	1.55	0.144	3.41	3.82
ACAGACAGGTGAGTGAAGGTAACTCAGCTGGACG	0.005	0.297	0.64	-0.506	0.428	1.51	-0.394	-0.401	-0.355
CCAGACTGGTGAGAAGGTAACTCAGCCTCGATTA	-0.313	-0.398	-0.424	-0.127	-0.237	-0.0936	-0.27	-0.455	-0.352
CGAACTAGGTCAAGTACAGTGAATCTCCGCACGC	3.33	4.45	5.13	2	3.13	3.03	1.56	2.02	1.45
CAAACCAGGTCAAGGTCAAAGTCGGTTTGTGCCA	5.11	6.13	6.35	3.39	6.52	4.77	4.35	5.66	4.97
TCATATAGGTAATACAGGTGAGAGTCGGCATCTA	0.373	0.339	0.708	1.4	0.681	0.631	0.164	0.85	0.172
ACTAGCAGACCAAGTTTGGGTCACTCAAACAAAG	1.57	0.911	0.702	-0.0274	0.79	1.98	0.78	0.245	0.00842
TAGCCTAGGTCAGATCGGGCCTGTATACGCTATA	1.97	2.53	3.21	-0.396	1.29	2.64	-0.216	0.0712	-0.157
CATCCTAGGTCAGGGCCAGTATAGGAGGAACGTT	2.73	3.24	4.12	0.0171	2.22	2.52	0.878	0.731	0.11
TCTCGGAGGACACGAAGTTCAGAGCTTTCCAGAG	2.07	1.17	2.04	1.08	0.47	1.72	0.372	2.63	2.38
CCTAGCAGGCCAATCTGGGGCACTCAAGGCTTGA	0.233	-0.125	0.0351	-0.585	-0.29	1.65	-0.87	-0.786	-0.374
ATCGAAAGGTCGAGGTGAGGATAGAGAAAGGGAA	3.07	4.35	4.28	0.642	4.31	3.87	1.64	2.63	0.466
CGTACTAGGTCAAGGACAGTGAATCTCCGCACGC	3.14	3.81	4.64	1.21	2.53	3.22	2.42	1.33	0.444
ACTCGAAGGACAAAGGTCAGAGCTACGCCAGTGA	4.53	5.85	4.94	0.729	4.69	3.02	0.499	2.96	0.565
GGAAGGAGGGCATTCGAGTTGATAGCATGGCGAT	1.15	0.897	1.34	1.47	0.679	2.83	0.445	2.46	2.01
TCATATAGGTAAATGTTAGGTGAAAGTCCGATCT	0.881	0.623	0.326	2.12	1.09	2.51	1.58	1.23	0.982
CCTACTGGTCCATCAGGTCATTGATATCAACGTT	2.5	1.6	1.47	1.04	1.28	3.41	3.29	2.46	2.02
ATATGTAGGTTGAGGGTCATTCAGGTTGGTTCGC	3.23	2.89	2.15	1.95	3.62	2.92	1.68	4.78	3.74
AGAATGAGCTTATTAAGATCAGGGAATTGCGGTC	-0.66	-0.341	-0.0554	-0.496	-0.0846	-0.273	-0.456	-0.43	-0.554
CAAACTAGGTCAAGAGGTCATAGTCCGCTTCCCG	5.49	7.6	7.08	2.78	7.48	4.35	2.59	5.59	3.82
GGGACGAGGGCAAAGTTGATAGCATCTGTCGACG	1.44	2.17	1.98	2.35	1.9	1.52	0.0608	1.47	1.85
